From PubChem BioAssay
The list is not random: actives were taken first. Their share in the collection is about 6.5%.
FMDV antiviral – blocks foot and mouth disease virus; FMDV antiviral cell-based qHTS; Potency, µM (series often up to 57.9 µM), for the others: at the top dose activity change, negative = inhibition, most hits filed as inhibitors; 410,000 compounds, 1.2% hits; AID 1159524; calls by dose curve; tested in HEK293T cells; further: read-out not given here; potency means the concentration at half of the fitted maximal effect; nearly all actives have a fitted effect of over 45% in size
HCMV inh – blocks human cytomegalovirus replication; HFF cells, HCMV-luciferase reporter, 72 h; active compounds read low; activity change, negative = inhibition, % at 57.5 µM; 410,000 compounds, 4.5% hits; AID 1259415; in the data active means activity change below about -60%; inconclusive means no clear call, values can overlap the other calls; inactive means above about -39%
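Luciferase read-out from HCMV-luciferase-infected HFFs (MOI 1 PFU/cell) 72 h post infection at 37C; compounds added after 16 h cell attachment; activity normalized between buffer-only basal and Salinomycin (10uM) inhibitor controls.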
VACV Venus inh – vaccinia inhibition (Venus reporter); Potency, µM (top dose mostly 36.5 µM), without a hit: top-dose activity change, negative = inhibition, actives largely listed as inhibitors; 330,000 compounds, 0.46% hits; Vaccinia virus Venus reporter expression, fluorescence; calls by dose curve; tested in A549 cells; further: potency means the concentration at half of the fitted maximal effect; nearly all actives have a fitted effect of over 30% in size
Lassa entry inh – Lassa virus entry inhibition. Lassa virus pseudotype entry inhibition, cell reporter. Potency, µM (series often up to 37.9 µM), inactives show top-dose activity change, negative = inhibition, usual class: inhibitors. 300,000 compounds, 1.2% hits. AID 540256; calls by dose curve; tested in HEK293 cells; further: potency means the concentration at half of the fitted maximal effect; nearly all actives have a fitted effect of over 50% in size
Marburg entry inh – Marburg virus entry inhibition; AID 540276; 300,000 compounds, 1.8% hits; Potency, µM (doses to about 37.8 µM), inactives show at the top dose activity change, negative = inhibition, hits mostly inhibitors; Marburg virus pseudotyped entry inhibition, cell reporter; calls by dose curve; tested in HEK293 cells; further: potency means the concentration at half of the fitted maximal effect
Vaccinia mCherry – vaccinia inhibition (mCherry reporter) | Potency, µM (doses to about 36.5 µM), inactives show at the highest dose activity change, negative = inhibition, hits mostly inhibitors | Vaccinia virus mCherry reporter infection, fluorescence | AID 720579 | 310,000 compounds, 0.63% hits; calls by dose curve; tested in A549 cells; further: potency means the concentration at half of the fitted maximal effect; nearly all actives have a fitted effect of over 35% in size
* = called active by the depositor; ! = not confirmed by another sample; [ ] = remark or other dose. On the % scale 0 is the no-effect control and ±100 the full control effect.

What do the screens show for `COC(=O)[C@@H]1CC2=CC(=O)CC[C@]2(C)[C@@]23O[C@@H]2C[C@@]2(C)[C@H](CC[C@@]24CCC(=O)O4)[C@@H]13`?
FMDV antiviral: 5%

Results for O=C(O)COc1ccccc1C(Nc1ccccn1)c1cc(Cl)c2cccnc2c1O (configuration not stated) ?
FMDV antiviral: -18%; HCMV inh: -26; VACV Venus inh: -8%; Lassa entry inh: -4%; Marburg entry inh: 14%; Vaccinia mCherry: inactive

What do the screens show for `Cc1ccc(S(=O)(=O)N2CCCCC2)cc1NC(=O)Cn1ncc(Cl)c(Cl)c1=O`?
FMDV antiviral: 20µM*; HCMV inh: -97*

How did COC(=O)Cc1nnn2c1[C@H](C)[C@H](c1ccccc1Br)OC[C@H](C)C2 do in these assays?
HCMV inh: 1

Results for CC(C)(C)CC(C)(C)N=C1Nc2cc(Cl)c(Cl)cc2N[C@]12C[C@H]1CCCC(=O)N3CC[C@@H](C2)[C@@H]13 ?
VACV Venus inh: -13%; Vaccinia mCherry: inactive

What do the screens show for `CSc1ccn(CC2CCC(Cl)CC2)c(=O)n1` (configuration not stated)?
Marburg entry inh: 14%

Results for S=C1Nc2ccccc2CS1 ?
FMDV antiviral: -4%; HCMV inh: 20; VACV Venus inh: -8%; Vaccinia mCherry: -5%

How did Cc1sc(N/N=C/c2cccs2)nc1-c1ccccc1 do in these assays?
FMDV antiviral: -14%; HCMV inh: inconclusive; VACV Venus inh: -13%; Lassa entry inh: inconclusive; Marburg entry inh: 7.9µM*; Vaccinia mCherry: -24%

How did Cc1cccnc1N(C(=O)Nc1cccc(Cl)c1)C1=NCC(C)(C)S1 do in these assays?
FMDV antiviral: 2%; HCMV inh: -62*; VACV Venus inh: -9%; Lassa entry inh: 3%; Marburg entry inh: -8%; Vaccinia mCherry: -10%

What do the screens show for `O=C(NCc1cccc(F)c1)C1CCN(c2nc3ccccc3nc2C(F)(F)F)CC1`?
FMDV antiviral: -21%; HCMV inh: -8; VACV Venus inh: 9%; Lassa entry inh: 4%[46.1 µM]; Vaccinia mCherry: 2%

Results for COc1cc2cc(C(=O)Nc3ccc4c(c3)OCCO4)[nH]c2cc1OC ?
FMDV antiviral: inconclusive; HCMV inh: -68*

What do the screens show for `C[C@]12C[C@@](C)(C=C1C=Cc1ccccc1)C(=O)C[C@H]2c1ccccc1`?
Marburg entry inh: 3%[14.2 µM]

What do the screens show for `CCc1nn(Cc2cccc(F)c2)c(=O)c2cc3cc(C)ccc3n12`?
FMDV antiviral: 0%; HCMV inh: -5; VACV Venus inh: -7%; Lassa entry inh: 11%[46.1 µM]; Marburg entry inh: -3%[46.1 µM]; Vaccinia mCherry: -20%

How did CCc1ccc2[nH]c(=O)c(CN(CCCN3CCOCC3)C(=O)Nc3cccc(Cl)c3)cc2c1 do in these assays?
FMDV antiviral: inconclusive; HCMV inh: -14; VACV Venus inh: inconclusive; Lassa entry inh: inconclusive; Marburg entry inh: 18µM*

How did Cc1ncsc1C(=O)N1CCCC(C(=O)c2ccc3ccccc3c2)C1 (configuration not stated) do in these assays?
FMDV antiviral: 28µM*; HCMV inh: -38; VACV Venus inh: -20%; Lassa entry inh: -12%; Marburg entry inh: inconclusive; Vaccinia mCherry: inconclusive

How did Cc1ccc(S(=O)(=O)N(Cc2cccnc2)Cc2cc3ccccc3[nH]c2=O)cc1 do in these assays?
FMDV antiviral: -9%; HCMV inh: -62*; VACV Venus inh: -9%; Lassa entry inh: -18%[46.1 µM]; Marburg entry inh: -9%[46.1 µM]; Vaccinia mCherry: -13%

How did Cn1c(C(=O)NCc2cccc(F)c2)cc2cc(S(=O)(=O)N3CCCCC3)ccc21 do in these assays?
FMDV antiviral: -27%; HCMV inh: -28; VACV Venus inh: -27%; Lassa entry inh: inconclusive; Vaccinia mCherry: -7%

How did Cc1ccc(Cl)cc1NC(=O)CCCn1c(=O)c2cccn2c2ccccc21 do in these assays?
FMDV antiviral: -21%; HCMV inh: 9; VACV Venus inh: -12%; Lassa entry inh: inconclusive; Vaccinia mCherry: -14%

What do the screens show for `NC(c1ccc(F)c(F)c1)c1nc(-c2ccc3ccccc3c2)cs1` (configuration not stated)?
FMDV antiviral: 27%; HCMV inh: -82*; VACV Venus inh: 3%; Vaccinia mCherry: inconclusive

How did Cc1ccc(S(=O)(=O)N2CCN(c3nc(-c4ncccn4)nc4ccccc34)CC2)cc1 do in these assays?
VACV Venus inh: -13%; Vaccinia mCherry: inactive

How did Cc1cccc(-n2ncc3c2CCCC3NC(=O)CCc2cccnc2)c1C (configuration not stated) do in these assays?
FMDV antiviral: 0%; HCMV inh: -63*

How did Cc1ccc(Nc2nc(NCc3ccco3)nc3nccnc23)cc1Cl do in these assays?
VACV Venus inh: -10%; Vaccinia mCherry: -11%

Results for COc1ccc(CCNc2oc(COc3ccccc3Cl)nc2C#N)cc1OC ?
FMDV antiviral: 20µM*; HCMV inh: 19; VACV Venus inh: -22%; Vaccinia mCherry: -28%

Results for CCc1ccc(NC(=O)CSc2nc3c(sc4ccccc43)c(=O)n2CCCOC(C)C)cc1 ?
FMDV antiviral: 0%; HCMV inh: inconclusive; VACV Venus inh: -27%; Lassa entry inh: inconclusive; Vaccinia mCherry: -22%

Results for CCN=c1scc(-c2ccc(F)cc2)n1/N=C/c1ccccn1 ?
FMDV antiviral: -14%; HCMV inh: -88*; VACV Venus inh: -8%; Lassa entry inh: inconclusive; Marburg entry inh: inconclusive; Vaccinia mCherry: -7%

What do the screens show for `CN1C[C@H](C(=O)N[C@]2(C)O[C@@]3(O)[C@@H]4CCCN4C(=O)[C@H](Cc4ccccc4)N3C2=O)C[C@@H]2c3cccc4[nH]cc(c34)C[C@H]21`?
Lassa entry inh: inconclusive; Marburg entry inh: 1.1µM*

Results for COc1ccc(NC(=O)c2oc3ccc(S(=O)(=O)N4CCCCC4)cc3c2C)cc1 ?
FMDV antiviral: 18µM*; HCMV inh: -34; VACV Venus inh: -19%; Lassa entry inh: inconclusive; Vaccinia mCherry: -19%

What do the screens show for `COc1ccc(C(=O)Nc2cccc(-c3ccc4nncn4n3)c2)cc1OC`?
FMDV antiviral: -7%; HCMV inh: -2; VACV Venus inh: 10%; Lassa entry inh: -3%[46.1 µM]; Marburg entry inh: -15%[46.1 µM]; Vaccinia mCherry: -15%

What do the screens show for `COc1ccccc1N(C)S(=O)(=O)c1ccc(C(=O)Nc2nnc(C)s2)cc1`?
FMDV antiviral: -21%; HCMV inh: 55; VACV Venus inh: -10%; Lassa entry inh: -1%; Marburg entry inh: 4%; Vaccinia mCherry: -12%

What do the screens show for `Cc1cnc(SCc2ccccn2)nc1C1CCCN(C(=O)c2ccc3c(c2)OCCO3)C1` (configuration not stated)?
FMDV antiviral: -3%; VACV Venus inh: -6%; Vaccinia mCherry: -12%

What do the screens show for `COc1ccc(-c2cc(C(C)=O)c(C)n2CCC(=O)Nc2ccc(C)c(Cl)c2)cc1`?
FMDV antiviral: -20%; HCMV inh: active; VACV Venus inh: -12%; Lassa entry inh: -27%[46.1 µM]; Vaccinia mCherry: -12%
